Measured values from PubChem BioAssay AID1159580 (chemical genetic matrix, 2015).
Several values for one entry are separate records, joined by “and”; a condition that tells them apart may be missing. Identical values can stand only once. Among all 5,500 compounds or so, about 2,000 (36%) were called active. Not shown: some 18% with an inconclusive outcome. Cut-off read from the data, not from the text of the source: active = normalized growth mostly below about 0.91 (no sharp cut-off); inconclusive = no clear call, values can overlap the other calls; inactive = mostly above about 0.92. Some of the results follow.

Test: chemical genetic growth profiling, strain panel (AID 1159580);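 note: tested at 20 µM; growth read once vehicle control cultures reached saturation at 30 °C; 1 = growth at the plate median or of vehicle wells; lower values mean less growth of the strain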
Conditions: growth OD

Measured: normalized growth

CCCN(CCC)C(=O)C(CCC(=O)O)NC(=O)c1ccccc1 (stereo unspecified)
inactive: S. cerevisiae deletion strains, locus YJR075W, strain HOC1, stronger effect = lower value 0.988 | S. cerevisiae deletion strains, locus YKL009W, strain mrt4, stronger effect = lower value 1.02 | S. cerevisiae deletion strains, locus YKL068W, stronger effect = lower value 0.975 | S. cerevisiae deletion strains, locus YKL085W, strain MDH1 (second series), stronger effect = lower value 0.987 | S. cerevisiae deletion strains, locus YKL085W, strain MDH1, stronger effect = lower value 0.987 | S. cerevisiae deletion strains, locus YKL160W, strain elf1, stronger effect = lower value 1.01 | S. cerevisiae deletion strains, locus YKL190W, strain CNB1, stronger effect = lower value 0.988 | S. cerevisiae deletion strains, locus YKR001C, strain vps1, stronger effect = lower value 0.995 | S. cerevisiae deletion strains, locus YKR026C, strain gcn3, stronger effect = lower value 0.974 | S. cerevisiae deletion strains, locus YKR091W, strain srl3, stronger effect = lower value 0.985 | S. cerevisiae deletion strains, locus YLL001W, strain dnm1, stronger effect = lower value 0.973 | S. cerevisiae deletion strains, locus YLL026W, stronger effect = lower value 0.993 | S. cerevisiae deletion strains, locus YLL041C, strain sdh2, stronger effect = lower value 0.982 | S. cerevisiae deletion strains, locus YLR027C, strain aat2, stronger effect = lower value 0.982 | S. cerevisiae deletion strains, locus YLR039C, strain RIC1, stronger effect = lower value 0.987 | S. cerevisiae deletion strains, locus YLR058C, strain SHM2, stronger effect = lower value 0.997 | S. cerevisiae deletion strains, locus YLR102C, strain apc9, stronger effect = lower value 0.986 | S. cerevisiae deletion strains, locus YLR113W, strain HOG1, stronger effect = lower value 0.96 | S. cerevisiae deletion strains, locus YLR221C, strain rsa3, stronger effect = lower value 0.988 | S. cerevisiae deletion strains, locus YLR258W, strain gsy2, stronger effect = lower value 0.973 | S. cerevisiae deletion strains, locus YLR262C, strain YPT6 (second series), stronger effect = lower value 0.968 | S. cerevisiae deletion strains, locus YLR262C, strain YPT6, stronger effect = lower value 0.998 | S. cerevisiae deletion strains, locus YLR268W, strain sec22, stronger effect = lower value 0.955 | S. cerevisiae deletion strains, locus YLR320W, strain mms22, stronger effect = lower value 0.987 | S. cerevisiae deletion strains, locus YLR330W, strain CHS5, stronger effect = lower value 0.995 | S. cerevisiae deletion strains, locus YLR342W, strain FKS1 (second series), stronger effect = lower value 1.08 | S. cerevisiae deletion strains, locus YLR342W, strain FKS1, stronger effect = lower value 0.989 | S. cerevisiae deletion strains, locus YLR357W, strain rsc2, stronger effect = lower value 0.964 | S. cerevisiae deletion strains, locus YLR370C, strain arc18, stronger effect = lower value 0.984 | S. cerevisiae deletion strains, locus YLR371W, strain rom2, stronger effect = lower value 0.986 | S. cerevisiae deletion strains, locus YLR384C, strain iki3, stronger effect = lower value 0.982 | S. cerevisiae deletion strains, locus YLR418C, strain cdc73, stronger effect = lower value 1 | S. cerevisiae deletion strains, locus YML016C, strain PPZ1, stronger effect = lower value 1.01 | S. cerevisiae deletion strains, locus YML032C, strain rad52, stronger effect = lower value 0.982 | S. cerevisiae deletion strains, locus YML120C, strain ndi1, stronger effect = lower value 0.988 | S. cerevisiae deletion strains, locus YML124C, strain tub3, stronger effect = lower value 0.988 | S. cerevisiae deletion strains, locus YMR058W, strain fet3, stronger effect = lower value 0.983 | S. cerevisiae deletion strains, locus YMR078C, strain ctf18, stronger effect = lower value 0.985 | S. cerevisiae deletion strains, locus YMR125W, strain sto1, stronger effect = lower value 0.975 | S. cerevisiae deletion strains, locus YMR129W, stronger effect = lower value 1 | S. cerevisiae deletion strains, locus YMR205C, strain PFK2, stronger effect = lower value 0.992 | S. cerevisiae deletion strains, locus YMR223W, strain ubp8, stronger effect = lower value 1.02 | S. cerevisiae deletion strains, locus YMR231W, strain pep5, stronger effect = lower value 0.976 | S. cerevisiae deletion strains, locus YMR263W, strain SAP30, stronger effect = lower value 0.99 and 1.01 | S. cerevisiae deletion strains, locus YMR307W, strain GAS1, stronger effect = lower value 1.06 and 0.989 | S. cerevisiae deletion strains, locus YNL067W, strain RPL9B, stronger effect = lower value 0.982 | S. cerevisiae deletion strains, locus YNL071W, strain lat1, stronger effect = lower value 1 | S. cerevisiae deletion strains, locus YNL128W, strain TEP1, stronger effect = lower value 0.983 | S. cerevisiae deletion strains, locus YNL153C, strain GIM3, stronger effect = lower value 1 and 1.01 | S. cerevisiae deletion strains, locus YNL175C, strain NOP13, stronger effect = lower value 1.01 | S. cerevisiae deletion strains, locus YNL183C, strain NPR1, stronger effect = lower value 0.933 | S. cerevisiae deletion strains, locus YNL197C, strain WHI3, stronger effect = lower value 1.08 | S. cerevisiae deletion strains, locus YNL209W, strain ssb2, stronger effect = lower value 0.979 | S. cerevisiae deletion strains, locus YNL224C, strain SQS1, stronger effect = lower value 1 | S. cerevisiae deletion strains, locus YNL233W, strain BNI4, stronger effect = lower value 0.989 | S. cerevisiae deletion strains, locus YNL248C, strain rpa49, stronger effect = lower value 0.948 | S. cerevisiae deletion strains, locus YNL250W, strain rad50, stronger effect = lower value 0.982 | S. cerevisiae deletion strains, locus YNL271C, strain bni1, stronger effect = lower value 0.988 | S. cerevisiae deletion strains, locus YNL298W, strain CLA4, stronger effect = lower value 0.998 | S. cerevisiae deletion strains, locus YNL307C, strain MCK1, stronger effect = lower value 0.996 | S. cerevisiae deletion strains, locus YNL322C, strain KRE1 (second series), stronger effect = lower value 0.99 | S. cerevisiae deletion strains, locus YNL322C, strain KRE1, stronger effect = lower value 0.982 and 1.01 | S. cerevisiae deletion strains, locus YNR049C, strain mso1, stronger effect = lower value 0.968 | S. cerevisiae deletion strains, locus YNR052C, strain pop2, stronger effect = lower value 0.991 | S. cerevisiae deletion strains, locus YOL006C, strain TOP1, stronger effect = lower value 0.957 | S. cerevisiae deletion strains, locus YOL012C, strain htz1 1.01 | S. cerevisiae deletion strains, locus YOL147C, strain pex11, stronger effect = lower value 0.995 | S. cerevisiae deletion strains, locus YOR001W, strain rrp6, stronger effect = lower value 0.984 | S. cerevisiae deletion strains, locus YOR061W, strain CKA2, stronger effect = lower value 1.01 | S. cerevisiae deletion strains, locus YOR069W, strain VPS5, stronger effect = lower value 0.997 | S. cerevisiae deletion strains, locus YOR070C, strain gyp1, stronger effect = lower value 0.99 | S. cerevisiae deletion strains, locus YOR080W, strain dia2, stronger effect = lower value 0.969 | S. cerevisiae deletion strains, locus YOR083W, strain WHI5 (second series), stronger effect = lower value 1.01 | S. cerevisiae deletion strains, locus YOR083W, strain WHI5, stronger effect = lower value 0.98 | S. cerevisiae deletion strains, locus YOR106W, strain vam3, stronger effect = lower value 0.975 | S. cerevisiae deletion strains, locus YOR136W, strain idh2, stronger effect = lower value 0.989 | S. cerevisiae deletion strains, locus YOR144C, strain elg1, stronger effect = lower value 0.977 | S. cerevisiae deletion strains, locus YOR184W, strain ser1, stronger effect = lower value 0.993 | S. cerevisiae deletion strains, locus YOR231W, strain MKK1, stronger effect = lower value 0.978 | S. cerevisiae deletion strains, locus YOR265W, strain rbl2, stronger effect = lower value 0.987 | S. cerevisiae deletion strains, locus YOR270C, strain vph1, stronger effect = lower value 0.919 | S. cerevisiae deletion strains, locus YOR290C, strain snf2, stronger effect = lower value 0.988 | S. cerevisiae deletion strains, locus YOR316C, strain cot1, stronger effect = lower value 0.977 | S. cerevisiae deletion strains, locus YPL051W, strain arl3, stronger effect = lower value 0.987 | S. cerevisiae deletion strains, locus YPL055C, strain LGE1, stronger effect = lower value 0.99 and 1.01 | S. cerevisiae deletion strains, locus YPL078C, strain atp4, stronger effect = lower value 0.992 | S. cerevisiae deletion strains, locus YPL106C, strain sse1, stronger effect = lower value 0.955 | S. cerevisiae deletion strains, locus YPL240C, strain hsp82, stronger effect = lower value 0.986 | S. cerevisiae deletion strains, locus YPL241C, strain CIN2, stronger effect = lower value 1 | S. cerevisiae deletion strains, locus YPL256C, strain CLN2, stronger effect = lower value 0.965 | S. cerevisiae deletion strains, locus YPR119W, strain clb2, stronger effect = lower value 0.989 | S. cerevisiae deletion strains, locus YPR141C, strain kar3, stronger effect = lower value 0.984 | S. cerevisiae deletion strains, locus YPR163C, strain tif3, stronger effect = lower value 0.977 | S. cerevisiae deletion strains, locus YPR167C, strain met16, stronger effect = lower value 0.983 | S. cerevisiae deletion strains, strain wtn01, stronger effect = lower value 0.987 | S. cerevisiae strains, strain wild type, stronger effect = lower value 1
